These results are taken from PubChem BioAssay (NCI).

Test systems include T-47D breast; BT-549 breast; MDA-MB-435 melanoma; SW-620 colon; MCF7 breast; HCT-116 colon; HCC-2998 colon; KM12 colon.
Holding throughout (assay): NCI-60 one-dose screen, 48 h (100 = growth as untreated, 0 = no growth, -100 = all killed)
Common to all, as to conditions: 10 µM unless noted

The panel holds about 83,000 compounds, 20% with a hit somewhere; the sample as a whole holds those more often.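 Results are percent growth after 48 hours of single-concentration exposure. 100 means growth as in untreated cells, lower positive values show inhibition; negative values down to -100 show cell death.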 A number with no mark means an inactive call. Calls of active or inactive are those of the source. Rule for the calls: active = growth percent below 10; inactive = the rest.

Consider `N=C(N)c1ccc(-c2ccc(-c3cccs3)s2)cc1F`, for which the growth was -63.7% (active) in the test on T-47D breast; -80.6% (active) with BT-549 breast; -81.5% (active) in the test with MDA-MB-435 melanoma; -62.8% (active) in the test with SW-620 colon; -68.5% (active) in the test on MCF7 breast; -47.2% (active) with HCT-116 colon. Besides, the values for the growth in the test on HCC-2998 colon and in the test on KM12 colon were -81.2% (active) and -76.8% (active), respectively.

For the compound `O=C(CSc1nc2c(n1Nc1ccccc1)-c1ccccc1SC2)Nc1nccs1`, the growth was 97.6% in the test with T-47D breast; 127% in the test on BT-549 breast; 103% in the test with MDA-MB-435 melanoma; 97.5% in the test on SW-620 colon; 96.3% with MCF7 breast; 88.3% in the test with HCT-116 colon. Besides, the growth was 99.7% with HCC-2998 colon and 102% in the test on KM12 colon.

As to `O=C(Nc1ccc([N+](=O)[O-])cc1)c1cc2ccccc2cc1O`, the growth in the test on T-47D breast was 1.61% (active); with BT-549 breast, -14.2% (active); in the test with MDA-MB-435 melanoma, 0.673% (active); in the test with SW-620 colon it was 4.63% (active); in the test on MCF7 breast, 5.51% (active); in the test with HCT-116 colon, -39.7% (active). Besides, the growth in the test on HCC-2998 colon is 5.37% (active); with KM12 colon, 92.6%.

Regarding `O=C(/C=C/c1ccc(F)cc1)N1CCN(C(=O)/C=C/c2ccc(C(F)(F)F)cc2)CC1`, the growth in the test on T-47D breast was 113%; with BT-549 breast it was 115%; with MDA-MB-435 melanoma, 104%; with SW-620 colon, 106%; with MCF7 breast, 98.2%; with HCT-116 colon it was 98%. The values for the growth in the test with HCC-2998 colon and with KM12 colon were 102% and 108%, respectively.

As for `C=C(c1ccc(C(=O)NCCCn2ccnc2)cc1)c1cc2c(cc1C)C(C)(C)CCC2(C)C`, the growth with T-47D breast was -16.9% (active); in the test on BT-549 breast it was 39.7%; with MDA-MB-435 melanoma it was -27% (active); with SW-620 colon it was 16.5%; in the test on MCF7 breast, 35.5%; with HCT-116 colon it was -59% (active). Further, the results for the growth in the test with HCC-2998 colon and in the test with KM12 colon were 26.8% and 24.5%, respectively.

Take `COc1ccc(C(=O)OC2C(OC3C(O)COC(O[C@H]4C[C@H]5[C@@H]6CC=C7C[C@@H](O)CC[C@]7(C)[C@H]6CC[C@]5(C)[C@H]4[C@H](C)C(=O)CCC(C)C)C3OC(N)=O)OCC(O)C2O)cc1` (stereo not given in full): the growth in the test with T-47D breast was 1.19% (active); in the test with BT-549 breast, -2.62% (active); in the test on MDA-MB-435 melanoma it was -63% (active); with SW-620 colon, -62.1% (active); with MCF7 breast, -21.1% (active); with HCT-116 colon, -7.43% (active). For the same compound, the growth in the test with HCC-2998 colon was 52.7%; in the test on KM12 colon, 27.4%.

Turning to `CSc1nc(N)c2[nH]c(-c3cc4ccccc4[nH]c3=O)nc2n1`, the growth was 72.9% in the test on T-47D breast; 47.9% in the test with BT-549 breast; 102% in the test with MDA-MB-435 melanoma; 90.1% with SW-620 colon; 65.7% with MCF7 breast; 53.9% in the test on HCT-116 colon. For the same compound, the growth with HCC-2998 colon was 95%; with KM12 colon, 96.9%.

Regarding `Cc1c(C(=O)CCl)c(=O)n(-c2ccccc2)n1C`, the growth in the test with T-47D breast is 34.3%; with BT-549 breast it was 61.2%; with MDA-MB-435 melanoma, 40%; in the test on SW-620 colon, 36.6%; in the test with MCF7 breast, 38.2%; in the test with HCT-116 colon it was 32%. Also, the growth in the test on HCC-2998 colon was 85.9%; in the test with KM12 colon it was 88.7%.

In the case of `CC(C)(CCc1ccccn1)C(=O)CCCc1ccccn1`, the growth in the test on T-47D breast was 95.2%; with BT-549 breast it was 105%; in the test on MDA-MB-435 melanoma it was 109%; with SW-620 colon it was 106%; in the test with MCF7 breast, 98.6%; with HCT-116 colon, 93.9%. The growth in the test with KM12 colon is 106%.

Take `CCN(CC)c1ccc2c(cc1=O)[C@@H](NC(C)=O)CCc1cc(OC)c(OC)c(OC)c1-2`: the growth is 82.2% in the test on T-47D breast; 1.73% (active) with BT-549 breast; -43.9% (active) in the test with MDA-MB-435 melanoma; 23.3% with SW-620 colon; 14.9% in the test with MCF7 breast; 3.75% (active) in the test on HCT-116 colon. In addition, the growth with KM12 colon was 5.97% (active).

Take `CCS(=O)(=O)Nc1cccc(Nc2c3cccc(C)c3nc3c(C)cccc23)c1OC`: the growth in the test on T-47D breast was 22.2%; in the test on BT-549 breast, 15.8%; with MDA-MB-435 melanoma it was 54.9%; in the test on SW-620 colon, 33.2%; with MCF7 breast it was 11.6%; in the test with HCT-116 colon, 22.9%. For the same compound, the growth in the test on KM12 colon was 15.4%.

`CN1C(=O)N(C)C2C1NN=c1s/c(=C\c3ccc(C(F)(F)F)cc3)c(=O)n12` (stereo not given): the growth with T-47D breast was 24.6%; in the test with BT-549 breast, 50.4%; in the test on MDA-MB-435 melanoma, -52.1% (active); in the test with SW-620 colon, 19.1%; in the test on MCF7 breast, 12%; in the test on HCT-116 colon, 26.9%. The growth in the test on KM12 colon was 16.3%.

For the compound `O=C(N/N=C/c1ccc([N+](=O)[O-])cc1)c1ccccc1Nc1ccnc(C(F)(F)F)c1`, the growth in the test with T-47D breast was 47.2%; in the test with BT-549 breast, 87.4%; in the test with MDA-MB-435 melanoma it was 90.2%; in the test with SW-620 colon, -44.6% (active); in the test with MCF7 breast, 95%; in the test with HCT-116 colon it was 76.8%. The growth in the test with KM12 colon was 87.1%.

On to `COc1ccc(-c2cnc(-c3ccncc3-c3cccc(OC)c3)o2)cc1`, for which the growth with T-47D breast is 37.2%; in the test on BT-549 breast, 37.1%; with MDA-MB-435 melanoma, 4.88% (active); in the test with SW-620 colon, 22.5%; in the test on HCT-116 colon, 4.92% (active); in the test with HCC-2998 colon, 17.3%. Also, the growth in the test on KM12 colon was -28.6% (active).

Regarding `CCCCCc1c(C)[nH]c(/C=C2\N=C(c3ccc[nH]3)C=C2Oc2ccc(OC)cc2)c1C`, the growth in the test on T-47D breast was -48.5% [100 µM] (active); in the test with BT-549 breast it was -91.5% [100 µM] (active); in the test with MDA-MB-435 melanoma it was -82.2% [100 µM] (active); with SW-620 colon, -56.5% [100 µM] (active); with MCF7 breast, -100% [100 µM] (active); with HCT-116 colon it was -99.4% [100 µM] (active). The growth with KM12 colon was -90.9% [100 µM] (active).

Consider `CC(C)[C@@]12C[C@@H](OC(=O)[C@H]3CO3)[C@@](C)(O1)[C@@H]1CC[C@@H](C)[C@H]1[C@@H]2OC(=O)/C=C/c1ccccc1`, for which the growth is 49.4% in the test with T-47D breast; 21.4% with BT-549 breast; 98.2% with MDA-MB-435 melanoma; 94.8% in the test with SW-620 colon; 62.4% in the test on MCF7 breast; 65.8% in the test on HCT-116 colon. For the same compound, the growth with KM12 colon is 103%.
